Among all 39,000 compounds or so, about 500 (1.3%) were called active. Only a selection was taken, and actives are over-represented in it overall.
The molecules below were run on S. aureus RN4220 (assay: growth inhibition call (relative growth <= 0.2)). Details: 50 µM.

Growth inhibition call, active:
O=C(C[C@H]1CC[C@@H]2[C@H](COC[C@@H](O)CN2C(=O)Nc2ccc(Cl)c(Cl)c2)O1)NCc1ccncc1
O=c1[nH]c(=O)n([C@H]2C[C@H](O)[C@@H](CO)O2)cc1F
C[C@H](CO)N1C[C@H](C)[C@H](CN(C)C(=O)Nc2ccc(F)cc2)Oc2c(NC(=O)Nc3ccc(C(F)(F)F)cc3)cccc2C1=O
CC[C@H](C)[C@H](N)C1=N[C@H](C(=O)N[C@@H](CC(C)C)C(=O)N[C@@H]2CCC(=O)[O][Zn][O]C(=O)C[C@H]3NC(=O)[C@H](Cc4c[nH]cn4)NC(=O)[C@@H](Cc4ccccc4)NC(=O)[C@H]([C@@H](C)CC)NC(=O)[C@@H](CCCN)NC(=O)[C@H](CCCCNC(=O)[C@H](CC(N)=O)NC3=O)NC(=O)[C@H]([C@@H](C)CC)NC2=O)CS1
CC1(C)SC2C(NC(=O)COc3ccccc3)C(=O)N2C1C(=O)[O-].[K+] (stereo not given)
Cc1nc2c(=O)n(C)c(=O)n(C)c2nc1Cl
CC[C@@H]1OC(=O)C[C@@H](O)[C@H](C)[C@@H](O[C@@H]2O[C@H](C)[C@@H](O)[C@H](N(C)C)[C@H]2O)[C@@H](CCN2C[C@H](C)C[C@H](C)C2)C[C@@H](C)C(=O)/C=C/C(C)=C\[C@@H]1CO[C@@H]1O[C@H](C)[C@@H](O)[C@@H](OC)[C@H]1OC
Oc1ccc(C2(c3ccccc3F)CCC(F)(F)CC2)cc1
Cc1ccccc1-c1cc(N2CCN(C)CC2)ncc1N(C)C(=O)C(C)(C)c1cc(C(F)(F)F)cc(C(F)(F)F)c1
CC1(C)SC2C(N3C(=O)C(c4ccccc4)NC3(C)C)C(=O)N2C1C(=O)[O-].[K+] (stereo not given)
COc1cccc(OC)c1C(=O)NC1C(=O)N2C1SC(C)(C)C2C(=O)[O-].[Na+] (stereo not given)
COc1cc(C(=O)NS(=O)(=O)c2ccccc2C)ccc1Cc1cn(C)c2ccc(NC(=O)OC3CCCC3)cc12
O=C(N[C@@H](c1ccccc1)c1ccc2ccccc2n1)C1CCN(CCOc2ccc(Cl)cc2)CC1
CON=C(C(=O)NC1C(=O)N2C(C(=O)[O-])=C(COC(N)=O)CSC12)c1ccco1.[Na+] (stereo not given)
C[C@H]1CN([C@@H](C)CO)C(=O)c2cccc(NC(=O)Nc3ccc(C(F)(F)F)cc3)c2O[C@H]1CN(C)C(=O)Nc1ccc2c(c1)OCO2

Growth inhibition call, inactive:
O=S(=O)(O)c1cc(O)ccc1O
N[C@@H]1CN(c2c(F)cc3c(=O)c(C(=O)O)cn([C@@H]4C[C@@H]4F)c3c2Cl)CC12CC2
O=C(C[C@@H]1CC[C@H]2[C@@H](COC[C@H](O)CN2Cc2cc(F)ccc2F)O1)N[C@@H]1CCN(Cc2ccccc2)C1
CCCN(C)C[C@H]1OCCCC[C@@H](C)Oc2ccc(NS(=O)(=O)c3ccc(Cl)cc3)cc2C(=O)N([C@H](C)CO)C[C@@H]1C
O=C(C[C@@H]1CC[C@H]2[C@@H](COC[C@H](O)CN2S(=O)(=O)c2ccccc2)O1)N[C@H]1CCN(Cc2ccccc2)C1
NCCCC[C@@H](N)C(=O)N[C@@H](Cc1c[nH]c2ccccc12)C(=O)N[C@@H](CCCCN)C(=O)O
C[C@@H]1CN([C@H](C)CO)C(=O)c2cccc(NC(=O)C3CCCCC3)c2O[C@H]1CN(C)C(=O)Nc1ccc(C(F)(F)F)cc1
O=C(O)CN(CCN(CC(=O)O)CC(=O)O)CC(=O)O
C[C@H](CO)N1C[C@H](C)[C@H](CN(C)C)Oc2ccc(NS(C)(=O)=O)cc2CC1=O
C[C@H]1CN([C@@H](C)CO)C(=O)c2cccc(NS(=O)(=O)c3ccc(F)cc3)c2O[C@H]1CN(C)Cc1ccc(Cl)c(Cl)c1
N#C[C@H](N)c1ccc(Cl)cc1
O=C(Nc1ccc(C(F)(F)F)cc1)Nc1cccc(Cl)c1
Cc1onc(-c2ccccc2)c1CN
Cc1cc2nc3ccc(N(C)C)cc3[s+]c2cc1N.[Cl-]
C[C@H](CO)N1C[C@H](C)[C@H](CN(C)C(=O)Nc2ccccc2)Oc2c(NC(=O)Nc3ccc(C(F)(F)F)cc3)cccc2C1=O
O=C(O)[C@H]1/C(=C/CO)O[C@@H]2CC(=O)N21
CC(C)[C@@H](N)c1nc2c([nH]1)CCCC2
CS(=O)(=O)c1ccc(C(O)C(CO)NC(=O)C(Cl)Cl)cc1 (stereo not given)
Cc1noc(C)c1NC(=O)Nc1ccc2c(c1)C(=O)N([C@H](C)CO)C[C@@H](C)[C@@H](CN(C)C(=O)Nc1ccc(C(F)(F)F)cc1)O2
COc1ccc(S(=O)(=O)N(C)C[C@H]2OCCCC[C@H](C)Oc3ccc(NS(C)(=O)=O)cc3C(=O)N([C@H](C)CO)C[C@H]2C)cc1
Cn1sccc1=O
CC(C)NC(=O)N(C)C[C@@H]1Oc2ccc(NC(=O)Cc3ccccc3)cc2CC(=O)N([C@@H](C)CO)C[C@H]1C
C[C@H](O)[C@H](O)[C@@H](O)[C@@H](O)/C=N/NC(=O)c1ccc(C(=O)NO)cc1
C[C@H](O)C#Cc1cnc2c(c1)C(=O)N([C@H](C)CO)C[C@H](C)[C@@H](CN(C)C(=O)Nc1ccc(C(F)(F)F)cc1)O2
O=C(C[C@H]1CC[C@@H]2[C@H](COC[C@@H](O)CN2C(=O)Nc2ccc(Cl)cc2)O1)NC1Cc2ccccc2C1
O=C1c2ccccc2C(=O)c2c(NCCNCCO)ccc(NCCNCCO)c21
CN(C)c1cc[n+](C(=O)N2CCOCC2)cc1
C[C@H]1CN([C@@H](C)CO)C(=O)Cc2cc(NC(=O)Cn3cnnn3)ccc2O[C@H]1CN(C)C(=O)Nc1ccccc1
Cn1cnc(CCNC(=O)C[C@H]2CC[C@H]3[C@@H](COC[C@H](O)CN3C(=O)Nc3ccc(C(F)(F)F)cc3)O2)c1
CC1(C)C(=O)NCCN1C(=O)Cc1ccccc1
CC(=O)O
COc1cc(OC)cc(-c2ccc(-c3ccc([C@H]4CC(=O)C[C@@H](c5ccccc5)C45C(=O)OC(C)(C)OC5=O)cc3)cc2OC)c1
O=C(NO)c1cn(-c2ccc(C[C@H]3C(=O)O[C@@H](Cc4ccccc4)[C@H]4C=C(/C=C/C5CC5)CN43)cc2)nn1
COCC(=O)N1C[C@H](C)[C@H](OC)CN(C)C(=O)c2ccc(NC(=O)c3cc(C)on3)cc2OC[C@H]1C
C[C@H]1CN([C@@H](C)CO)C(=O)Cc2cc(NC(=O)Nc3cccc4ccccc34)ccc2O[C@@H]1CN(C)C(=O)Nc1ccc(F)cc1
COc1ccccc1NC(=O)N(C)C[C@H]1Oc2ncc(C#CCN(C)C)cc2C(=O)N([C@@H](C)CO)C[C@@H]1C
COC(=O)c1c(CC[C@@H](CO)NC(=O)N[C@@H](Cc2ccccc2)Cn2cc(C3(O)CCCCC3)nn2)oc(C(C)=O)c1C(=O)OC
O=C(C[C@H]1CC[C@H]2[C@@H](COC[C@@H](O)CN2C(=O)Nc2cccc(F)c2)O1)NCCCN1CCOCC1
COc1ccc(S(=O)(=O)Nc2ccc3c(c2)[C@H]2C[C@@H](CC(=O)NCC4CC4)O[C@H](CO)[C@H]2O3)cc1
C[C@@H]1CN([C@H](C)CO)C(=O)c2cc(NC(=O)Nc3cccc4ccccc34)ccc2O[C@@H]1CN(C)C(=O)NC1CCCCC1
Cc1ccc(S(=O)(=O)N[C@@H]2CC[C@H](CCNC(=O)CN3CCOCC3)O[C@@H]2CO)cc1
C[C@@H]1CCCCO[C@H](CN(C)C(=O)NC2CCCCC2)[C@H](C)CN([C@@H](C)CO)C(=O)c2cc(NS(=O)(=O)c3ccc(F)cc3)ccc2O1
C[C@@H](O)c1cccc(C(F)(F)F)c1
Cn1c(=O)c2c(nc(NCCO)n2C)n(C)c1=O
C[C@H]1CCCCO[C@H](CN(C)C(=O)Nc2ccc(C(F)(F)F)cc2)[C@@H](C)CN([C@@H](C)CO)C(=O)c2cc(NS(=O)(=O)c3cn(C)cn3)ccc2O1
C[C@H]1CCCCO[C@H](CN(C)C(=O)C2CCCCC2)[C@@H](C)CN([C@@H](C)CO)C(=O)c2cc(NC(=O)c3ccccc3)ccc2O1
C[C@@H]1CCCCO[C@@H](CN(C)C(=O)c2ccccc2)[C@H](C)CN([C@@H](C)CO)C(=O)c2cc(NC(=O)Nc3cccc4ccccc34)ccc2O1
O=C(C[C@@H]1CC[C@@H]2[C@H](COC[C@@H](O)CN2C(=O)c2ccncc2)O1)NCc1ccc(-c2ccccc2)cc1
O=C(C[C@@H]1CC[C@@H]2[C@H](COC[C@H](O)CN2C(=O)Nc2cccc(Cl)c2)O1)NCc1ccccc1F
COC(=O)c1cc(=O)nc2n1[C@H]1O[C@H](CO)[C@H](O)[C@H]1O2
C[C@@H]1CN([C@@H](C)CO)C(=O)CCCn2nncc2CO[C@H]1CN(C)C(=O)Nc1ccc(C(C)(C)C)cc1
CSCC[C@H](NC(=O)[C@H](Cc1c[nH]c2ccccc12)NC(=O)CNC(=O)[C@@H](NC(=O)[C@H](Cc1ccc(OS(=O)(=O)O)cc1)NC(=O)[C@H](CC(=O)O)NC(=O)[C@H](CCC(N)=O)NC(=O)[C@@H]1CCC(=O)N1)[C@@H](C)O)C(=O)N[C@@H](CC(=O)O)C(=O)N[C@@H](Cc1ccccc1)C(N)=O
C[C@H]1CCCCO[C@H](CN(C)S(=O)(=O)c2ccc(F)cc2)[C@@H](C)CN([C@@H](C)CO)C(=O)c2cc(NS(C)(=O)=O)ccc2O1
Cc1ncc[nH]1
CO[C@@]1(NC(=O)CSC[C@@H](N)C(=O)O)C(=O)N2C(C(=O)O)=C(CSc3nnnn3C)CS[C@@H]21
